Screening data deposited in PubChem BioAssay by National Center for Advancing Translational Sciences (NCATS).
In the library only some 9.3% were active in any assay of this set; here they are far more common.
Vaccinia Venus: inhibitors of vaccinia virus (Venus reporter); Vaccinia virus Venus reporter expression, fluorescence; Potency, µM (doses to about 36.5 µM), for the others: at the top dose activity change, negative = inhibition, most hits filed as inhibitors; 0.46% of 330,000 active; calls by dose curve; tested in A549 cells; further: potency means the concentration at half of the fitted maximal effect; nearly all actives have a fitted effect of over 30% in size
FMDV inh: foot and mouth disease virus antiviral activity; Potency, µM (top dose mostly 57.9 µM), for the others: at the highest dose activity change, negative = inhibition, actives largely listed as inhibitors; 1.2% of 410,000 active; FMDV antiviral cell-based qHTS; calls by dose curve; tested in HEK293T cells; further: read-out not given here; potency means the concentration at half of the fitted maximal effect; nearly all actives have a fitted effect of over 45% in size
VACV mCherry inh: vaccinia inhibition (mCherry reporter); Vaccinia virus mCherry reporter infection, fluorescence; Potency, µM (doses to about 36.5 µM), for the others: at the highest dose activity change, negative = inhibition, usual class: inhibitors; 0.63% of 310,000 active; AID 720579; calls by dose curve; tested in A549 cells; further: potency means the concentration at half of the fitted maximal effect; nearly all actives have a fitted effect of over 35% in size
Sm TGR block: inhibitors of Schistosoma mansoni thioredoxin glutathione reductase; purified TGR, DTNB reduction, TNB absorbance 405 nm; 3% of 360,000 active; Potency, µM (doses to about 114 µM), for inactives: top-dose activity change, negative = inhibition, most hits filed as inhibitors; Q962Y6; AID 485364; further: potency means the concentration at half of the fitted maximal effect; nearly all actives have a fitted effect of over 60% in size
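TGR 20 nM + NADPH 100 uM (dispensed conc.), cpd preinc 15 min RT; start with NADPH (500 uM addition) then DTNB (15 mM addition). Kinetic TNB absorbance, 405 nm filter. Four-parameter Hill fit across titration.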
HCV inh: blocks hepatitis C virus | Huh7.5.1 HCVcc-Cre infection, luciferase reporter, 44 h | Potency, µM (titrated, usually from 41.8 µM), for inactives: at the highest dose activity change, negative = inhibition, hits mostly inhibitors | 3.4% of 340,000 active | AID 651820; further: potency means the concentration at half of the fitted maximal effect
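Whole-lifecycle infectious HCVcc-Cre system; cells 1,000/well, compound then virus (~0.5 moi) added 4 h after plating, 44 h culture. Luciferase read 15 sec following 15 min substrate incubation, room temp.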
HCMV inh: inhibitors of human cytomegalovirus; HFF cells, HCMV-luciferase reporter, 72 h; hits give low values; activity change, negative = inhibition, % at 57.5 µM; 4.5% of 410,000 active; in the data active means activity change below about -60%; inconclusive means no clear call, values can overlap the other calls; inactive means above about -39%
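Human foreskin fibroblasts infected with luciferase-reporter HCMV at MOI 1 PFU/cell, compounds at two doses. Luciferase measured 72 h post infection; normalized to buffer-only basal and Salinomycin (10uM) controls.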
The depositor's hits bear a star; i = inactive; ? = inconclusive; . = not tested or not shown; [ ] = remark or other dose. Unless noted, the call rests on the fitted dose curve; in most records, active means well fitted curve in the direction sought with a large enough effect; inconclusive means small, poorly fitted or top-dose-only effect, or another doubt; inactive means no such curve, though single readings can be large; an effect the other way counts as inactive or inconclusive. On the % scale 0 is the no-effect control and ±100 the full control effect.

SMILES	Vaccinia Venus	FMDV inh	VACV mCherry inh	Sm TGR block	HCV inh	HCMV inh
CCc1cccc2c(C(=O)CN3C(=O)NC4(CCc5ccccc54)C3=O)c[nH]c12 (configuration not stated)	?	-27%	?	-13%	?	-69*
CCC(=O)N1CCN(c2ccc(NC(=O)COc3ccc(C)cc3C)cc2)CC1	-5%	-15%	-12%	-8%	?	-14
O=C(OCCc1cc2ccccc2c(=O)o1)c1ccco1	-6%	0%	i	-14%	5%	-12
Cc1ccc(S(=O)(=O)Nc2cccc(C(=O)NC3CCN(Cc4ccccc4)CC3)c2)cc1F	?	?	?	-3%	?	?
Clc1nc(Cl)nc(-c2cn(-c3ccccc3)c3ccccc23)n1	.	-5%	.	7%	-6%	.
Cc1cc(C)cc(C(=O)NCC(=O)OCc2c(C)noc2C)c1	-7%	-23%	-12%	-7%	9%	-4
NC(=S)N/N=C/c1ccc(-c2cc(Cl)ccc2Cl)o1	3.2µM*	2%	3.2µM*	-35%	?	-24
CCN(CC)S(=O)(=O)c1cc(NC(=O)COC(=O)CCC(=O)c2cccs2)ccc1C	-3%	-14%	-12%	-1%	2%	19
N#Cc1c(N2CCN(C(=O)c3ccccc3Cl)CC2)nc(-c2ccccc2)c2c1CCCC2	-6%	24%	0%	11%	?	-6
O=c1oc(-c2ccccc2)cc(Cl)c1Cl	-10%	25µM*	i	?	?	-101*
Cc1cc(=O)[nH]c(SCC(=O)C23CC4CC(CC(C4)C2)C3)c1C#N	.	-10%	.	16µM*	9%	13
NS(=O)(=O)c1ccc(CCNCc2cc(Cl)ccc2OCc2ccccc2)cc1	-19%	?	-27%	16%	22µM*	-67*
COc1ccc(S(=O)(=O)Nc2ccc3c(c2)C(=O)N([C@@H](C)CO)C[C@@H](C)[C@H](CN(C)C(=O)CCCN(C)C)OCCCC[C@H](C)O3)cc1	-1%	-17%	i	.	.	-8
CSc1nnc(-c2cc3c(s2)-c2ccccc2CC3)o1	-13%	0%	.	-5%	2.5µM*	176
CC1CCN(Cc2c(C(=O)N/N=C/c3cc(Br)ccc3O)nnn2-c2nonc2N)CC1	?	-7%	?	2%	3.5µM*	-102*
CC(/C=N\NC(=O)Cn1c(C)nc2ccccc21)=C\c1ccccc1	-15%	?	-29%	-22%	?	-86*
Cc1ccc(NC(=O)Cn2c3ccc(F)cc3c3nc4n(c(=O)c32)CCS4)cc1F	7%	-16%	i	11%	-28%	-72*
CCNc1nc(SCCOc2ccc(C)cc2)nc(N(C)C)n1	.	1%	.	12%	11µM*	-28
COc1cccc(N2CCN(c3c(C#N)c(C(F)(F)F)nn3C)CC2)c1	-24%	?	.	17%	?	-94*
COc1cc(/C=c2\sc3nc(-c4ccncc4)nn3c2=O)ccc1OC(C)=O	.	.	.	-12%	.	.
Cc1ccccc1NC(=O)c1ccc(F)c(S(=O)(=O)NCC2CCCO2)c1 (configuration not stated)	.	30%	.	?	-12%	28
CCN(CC)C(=O)c1ccccc1NS(=O)(=O)c1ccc(OC)c(C(=O)N2CCOCC2)c1	5%	-2%	6%	-1%	9%	-22
Cc1ccc(NC(=O)CSC(C)C(=O)OC(C)C(=O)NC2CCCCC2C)cc1 (configuration not stated)	.	-1%	.	-8%	-2%	28
CC1(C)Cc2c(C#N)c(N3CCN(C(=O)c4ccccc4Cl)CC3)nc(-c3ccco3)c2CS1	-7%	?	.	3.5µM*	?	-4
CCOc1ccc(NC(=O)C(=O)NCC(c2cccnc2)N2CCc3ccccc32)cc1 (configuration not stated)	-30%	11µM*	-28%	1%	.	-66*
SMILES	Vaccinia Venus	FMDV inh	VACV mCherry inh	Sm TGR block	HCV inh	HCMV inh
NS(=O)(=O)c1ccc(CCNC(=O)c2ccccc2[N+](=O)[O-])cc1	1%	-13%	-16%	5%	-6%	-5
CC(C)(C)OC(=O)C[C@@H]1C/C=C\C[C@H](CC(=O)NCCO)C(=O)N2CCC[C@@H]2COC1=O	-4%	-15%	i	.	5%	-7
O=S(=O)(Nc1cccnc1)c1ccc2c(c1)OCCO2	-6%	25%	i	4%	17%	-29
COc1ccc(Cl)cc1C(=O)NCCc1ccc(S(=O)(=O)NC(=O)NC2CCCCC2)cc1	-11%	-17%	-18%	-5%	3%[8.37 µM]	-63*
COC(=O)c1cccc(NC(=O)/C=C/c2cccc([N+](=O)[O-])c2)c1	.	?	.	10%	?	-2
CCOC(=O)C1CCCN(C(=O)Cn2ncc3c(C)n(Cc4ccc(Cl)cc4)c(C)c3c2=O)C1 (configuration not stated)	-16%	18µM*	-6%	-1%	.	-9
Cc1nc(SCC(=O)NCCc2ccccc2)c2c(=O)n(C)c(=O)n(C)c2n1	-5%	-5%	i	5%	7%	6
CCOc1cccc2sc(=NC(=O)CCS(=O)(=O)c3ccccc3)n(CC)c12	.	?	.	-34%	11µM*	?
COc1ccc(NC(=O)C2(c3cccs3)CCOCC2)cc1	-9%	-9%	-10%	5%	16%	0
Cc1cnc([N+](=O)[O-])n1CCOC(=O)NC(=O)c1cccc(F)c1	-6%	8%	-5%	-7%	3%	-28
COc1cc(OC)cc(-n2nnnc2SCC(=O)N2CCCC2)c1	-1%	.	i	-9%	-12%	-12
CCOc1nc(-c2ccccc2)ccc1-c1noc(COC)n1	.	-11%	.	-1%	10µM*	101
Cc1ccc(NC(=O)CSc2nnc(CSc3nc(C)cc(C)n3)n2Cc2ccco2)c(C)c1	-12%	13%	i	50µM*	11µM*	58
COc1ccc(NC(=O)CN(C)C(=O)c2cccc(S(=O)(=O)N3CCN(c4ccc(F)cc4)CC3)c2)cc1	.	?	.	.	13µM*	-73*
Cc1ccc2ccc3ccc(C)nc3c2n1	-17%	-24%	-23%	-6%	0.32µM*	-94*
COC(=O)c1ccc(NC(=O)C(=O)NCC(c2cccnc2)N2CCc3ccccc32)cc1 (configuration not stated)	-12%	11µM*	-15%	2%	.	11
CCOc1cc(-c2ccccc2)nc2c1CN(S(=O)(=O)c1ccc(C)cc1)C(c1cccc(Cl)c1)C2 (configuration not stated)	-1%	-18%	-6%	.	.	-39
COc1cccc(NC(=O)N(Cc2cn(C)c3ccccc23)C2CCCCC2)c1	-22%	19%	-21%	?	.	-104*
